ALDH1A1 inh: blocks purified human ALDH1A1 activity; P00352; Purified ALDH1A1, NADH fluorescence, propionaldehyde substrate; Potency, µM (series often up to 75.3 µM), without a hit: at the highest dose activity, negative = inhibition, usual class: inhibitors; 7.3% of 220,000 active;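 note: potency is the fitted concentration of half-maximal effect; plate controls were no enzyme wells and a reference inhibitor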
Target sequence (P00352 whole entry, looked up): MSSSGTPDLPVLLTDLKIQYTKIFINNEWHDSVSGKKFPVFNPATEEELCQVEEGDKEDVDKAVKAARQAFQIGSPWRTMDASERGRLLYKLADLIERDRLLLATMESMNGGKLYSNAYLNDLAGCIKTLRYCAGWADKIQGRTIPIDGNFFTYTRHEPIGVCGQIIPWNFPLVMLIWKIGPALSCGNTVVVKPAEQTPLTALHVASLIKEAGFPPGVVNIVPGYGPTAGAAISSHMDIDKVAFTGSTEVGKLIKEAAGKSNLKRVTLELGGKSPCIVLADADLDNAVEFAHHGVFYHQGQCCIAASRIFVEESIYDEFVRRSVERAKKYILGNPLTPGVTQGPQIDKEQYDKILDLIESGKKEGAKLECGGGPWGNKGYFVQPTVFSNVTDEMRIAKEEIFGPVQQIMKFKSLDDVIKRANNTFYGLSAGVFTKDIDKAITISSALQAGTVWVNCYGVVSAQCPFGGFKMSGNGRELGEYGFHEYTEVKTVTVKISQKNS
IMPase Li cell: membrane-permeable IMPase blocker, potentiated with lithium | 0.35% of 210,000 active | Potency, µM (titrated, usually from 59.4 µM), without a hit: top-dose activity, negative = IMPase inhibition, most hits filed as inhibitors | CHO-M1 cells, IP1 TR-FRET (IP-One), carbachol + lithium; active = well fitted inhibition curve with a large enough effect; inconclusive = small, poorly fitted or top-dose-only effect; inactive = no such curve, though single readings can be large or run the other way;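 note: IP1 builds up when IMPase is blocked and the TR-FRET signal falls; potency is the fitted concentration of half-maximal effect; plate controls were basal vehicle for no effect and high inhibitor control for full effect; nearly all actives have a fitted effect of over 50% in size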
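Readout is a homogeneous TR-FRET IP1 immunoassay (Ex 320, Em 665 and 620), where raised cytosolic IP1 lowers signal. Cells were CHO-M1 treated 30 min at 37C with test compounds plus a little lithium; AC50 values came from Hill-equation fitting.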
HPGD inh: inhibitors of human 15-hydroxyprostaglandin dehydrogenase (HPGD) | P15428 | purified HPGD, NADH fluorescence kinetic, PGE2 substrate | Potency, µM, inactives show top-dose activity change, negative = inhibition, most hits filed as inhibitors | 4.3% of 150,000 active | AID 894; note: potency is the fitted concentration of half-maximal effect
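NADH formation kinetics: reaction with 30 uM PGE2 and 1 mM NAD+ (final), 20 nM enzyme, Tris-HCl pH 8 with Tween 20, after 15 min compound preincubation at room temperature. Fluorescence change, last versus first of five reads.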
PNC inhibitor: inhibitors of perinucleolar compartment assembly; PC3M PTB-GFP, PNC prevalence imaging, 16 h; active compounds read low; activity change (PNC), negative = inhibition, % at 10 µM; 3.1% of 140,000 active;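 active = readout at or below -70, meaning at least 70% loss of cells showing the perinucleolar compartment, a nuclear body marking cancer cells; inconclusive = readout between -30 and a set limit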;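 note: plate controls were DMSO wells for no effect and camptothecin positive control wells for full effect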
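Read-out is percentage of cells bearing a perinucleolar compartment, from automated 20x imaging of fixed, Hoechst-stained PC3M PTB-GFP cells. Cells were seeded 4 h, then exposed 16 h to compound (23 nl of library stock) in duplicate plates.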
IMPase cell inh: membrane-permeable compound that blocks inositol monophosphatase | inhibition (IP1 accumulation), % at 46.1 µM | P97697 | AID 901 | 120,000 tested, under 10 active | CHO-M1 cells, IP1 accumulation, HTRF TR-FRET ratio; active = well fitted curve in the direction sought with a large enough effect in the signal ratio, not every such curve was filed as active; inconclusive = small, poorly fitted or top-dose-only effect, or a change in a side signal; inactive = no such curve, though single readings can be large or run the other way; the % refers to the signal ratio;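 note: cells stimulated with carbachol in lithium chloride buffer; plate controls were DMSO basal wells for no effect and reference inhibitor wells for full effect; higher means more IMPase inhibition seen as more IP1 and lower FRET ratio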
Target sequence (P97697 whole entry, looked up): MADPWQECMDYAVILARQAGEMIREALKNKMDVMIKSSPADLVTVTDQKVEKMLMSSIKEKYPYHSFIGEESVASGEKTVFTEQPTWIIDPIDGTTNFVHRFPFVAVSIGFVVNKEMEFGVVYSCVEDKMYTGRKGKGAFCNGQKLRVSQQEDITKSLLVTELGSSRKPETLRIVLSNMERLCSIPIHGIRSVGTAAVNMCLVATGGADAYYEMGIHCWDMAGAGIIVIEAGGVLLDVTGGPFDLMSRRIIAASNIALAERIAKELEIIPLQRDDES
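CHO-M1 cells (CHO stably expressing M1 receptor), compound up to 46 uM final, stimulated with carbachol (50 uM as added) in buffer with 50mM LiCl, pH 7.4, 30 min at 37C. Cytosolic IP1 read by TR-FRET; AC50 from Hill fits.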
Active calls of the source: *; u = inconclusive; x = no result shown; [ ] = another dose, or the depositor's remark. The list is not random: actives were taken first. Their share in the collection is about 11%. Unless noted, calls come from the whole dose curve; as a rule, active = well fitted inhibition curve with a large enough effect (not every such curve was filed as active); inconclusive = small, poorly fitted or top-dose-only effect, or another doubt; inactive = no such curve, though single readings can be large or run the other way. Unless noted, % is set by controls: 0 for no effect and ±100 for the full control effect.

SMILES | ALDH1A1 inh | IMPase Li cell | HPGD inh | PNC inhibitor | IMPase cell inh
O=C(c1csc2ccccc12)n1cccn1 | 11.2µM* | -12.4% | -10.3% | -86.7* | 1.0
COc1ccc(O[C@H]2C=C[C@@H](c3ccccc3)O[C@H]2CO/N=C2/c3cc(OC)ccc3O[C@@H](c3cccc(OC)c3)[C@H]2O)cc1 | 5.3%[13.5 µM] | x | x | x | x
COc1cc(C(=S)N2CCOCC2)ccc1OS(=O)(=O)c1ccccc1[N+](=O)[O-] | u | 4.9% | u | 25.3 | x
COc1cccc(/C=C2\C(=O)N(c3cccc(C)c3)C(=O)c3ccccc32)c1 | u | 10.8% | 3.98µM* | u | x
c1ccc2c3c([nH]c2c1)[C@@H]1[C@H]2CC[C@H]([C@H]4CCCN[C@H]42)N1CC3 | -7.6%[20.9 µM] | 7.6% | u | x | 3.6[20.6 µM]
O=S(=O)(NC1CC1)c1ccc(S(=O)(=O)N2CCCc3ccccc32)cc1 | u | 0.5%[38.3 µM] | -4.2% | u | 5.4
Cc1ccc(N=C2N=C(N)c3ccccc32)c(C)c1 | 7.1% | 5.6% | -16.6% | u | -9.2
Cc1cccc(/C=C/c2nc3ccccc3c(=O)[nH]2)c1 | u | 4.8% | x | x | x
COc1ccc(NC(=S)Nc2cccc(Cl)c2Cl)cc1OC | u | -2.6% | x | x | x
NC(=O)c1cc[n+](CC2=C(C(=O)O)N3C(=O)[C@@H](NC(=O)[C@@H](c4ccccc4)S(=O)(=O)[O-])[C@H]3SC2)cc1 | -9.8% | 5.6% | -24.5% | x | x
COc1ccc(/C=C2/SC(=O)NC2=O)cc1 | -6.5% | 7.2% | x | x | x
O=C(c1cccc([N+](=O)[O-])c1)n1nc(-c2ccccc2)nc1NCc1ccccc1 | -11.3% | x | x | u | -9.3
COc1cccc(NC(=S)/C(=C(\[O-])c2ccc(OC(F)F)cc2)[n+]2ccccc2)c1 | 20µM* | 8.2% | x | x | x
Fc1cccc(NCc2ccccc2-c2nnc(-c3ccccc3Cl)o2)c1 | x | x | x | x | 4.7
CCOc1ccc(/C=C/C2=CC(C)(C)NC(=S)N2)cc1 | 12.6µM* | 7.3% | x | x | x
COC(=O)c1sccc1NC(=S)N1CCC(C)CC1 | 20µM* | -1.5%[38.3 µM] | -6.4% | -11.7 | -0.1
CSc1cccc(NS(=O)(=O)c2ccccc2)c1 | -2.1% | 22.7%[38.3 µM] | 25.1µM* | 27.0 | 4.0
CN1/C(=C/C(=O)C2CC2)C(C)(C)c2ccccc21 | -6.2% | 20.7% | x | x | x
COc1ccc(-c2cc(C(=O)Nc3sc4c(c3C#N)CCCC4)c3ccccc3n2)cc1 | u | -4.9% | u | u | x
COc1cccc(-c2csc(N3CCN(C(=O)Nc4ccccc4Cl)CC3)n2)c1 | 22.4µM* | 17.8% | x | x | x
COc1cccc(CNC(=O)CCC2CCCN(C(=O)c3ccc(OC)o3)C2)c1 (centres undefined) | 7.94µM* | 4.5% | x | x | x
CCc1ccc(OC)c(-c2csc(N)n2)c1 | -1.7% | -5.2% | x | x | x
CCOC(=O)c1ccccc1NC(=O)CSc1nnnn1C1CCCCC1 | 3.55µM* | x | x | -21.0 | -7.0
C=CCC(O)(CCN1CCCCC1)c1ccccc1 (centres undefined) | -4.2% | 26.2%[38.3 µM] | -17.1% | -14.0 | 24.5
CC(=O)c1c(N2CCOCC2)nc(=O)n(-c2ccccc2)c1C | 4.1% | 0.4%[38.3 µM] | -8.0% | -80.4* | -6.5
SMILES | ALDH1A1 inh | IMPase Li cell | HPGD inh | PNC inhibitor | IMPase cell inh
COC(=O)c1nnn(CC(=O)NC(=O)Nc2ccccc2F)c1C(=O)OC | 12.0% | -0.5% | x | x | x
COc1cc(C(Nc2ccc3c(c2)OCO3)C(=O)NC2CCCCC2)cc(OC)c1OC (centres undefined) | 0.631µM* | 35.6%[38.3 µM] | -29.1% | 18.9 | 2.8
CCCCc1ncc(CN2CCC(CC3CCCCO3)(C(=O)OCC)CC2)[nH]1 (centres undefined) | -2.1% | 14.4% | x | x | x
Cc1cccc(/C(N)=N/OC(=O)c2cccs2)c1 | -4.3% | -12.0%[38.3 µM] | 20µM* | 54.8 | 0.8
O=C(Nc1cccc(Cl)c1)N1CCCC1 | 17.7% | 17.4%[38.3 µM] | -4.6% | 13.4 | 4.1
COc1cc(/C=C(\NC(C)=O)C(=O)Nc2ccc(NC(C)=O)cc2)ccc1OC(C)=O | 0.251µM* | 4.2% | -11.8% | 27.1 | x
N#CCCCN1C(=O)C(=C(C#N)C#N)c2ccccc21 | 0.794µM* | 11.2% | x | x | x
CCN1c2ccccc2-c2nc3ccccc3n2C1c1cccs1 (centres undefined) | u | -0.6% | u | 9.3 | x
O=C(O)CC1=C(O)C(=O)N(c2ccccc2)C1c1ccc(Br)cc1 (centres undefined) | 7.6% | -6.2%[38.3 µM] | -0.5% | -9.5 | -7.4
Clc1cccc(-c2ccc(/C=N/n3cnnc3)o2)c1Cl | -10.7% | -13.7% | u | -100.0* | -4.9
CCOC(=O)NCCOC(=O)Nc1ccc(Cl)cc1 | 5.1% | 9.3% | x | x | x
C#CCNc1nc(C)nc2c1nnn2Cc1ccccc1F | 11.2µM* | 7.5%[38.3 µM] | -4.4% | u | 3.2
COC(=O)N1C(c2ccccc2)=Cc2ccccc2C1CC(C)=O (centres undefined) | -5.2%[13.5 µM] | -3.6% | -30.1% | x | x
Cc1ccc(N2C(=O)[C@@H]3[C@H](C2=O)C2c4ccccc4C=NN2[C@@H]3C(=O)c2ccc(Cl)cc2)cc1 (some centres undefined) | -13.1% | 15.1% | -26.1% | u | x
COc1ccc(Cn2ccnc2CO)cc1[N+](=O)[O-] | 6.31µM* | 12.6% | x | x | x
Cc1onc(-c2ccccc2)c1-c1ccnn1S(=O)(=O)c1ccc(Cl)cc1 | 7.94µM* | x | x | x | x
O=C(CCCCCN1C(=O)CCC1=O)Nc1ccc(Cl)c(C(F)(F)F)c1 | -2.7% | 7.0%[38.3 µM] | -5.3% | -7.7 | -0.7
Cn1c(SCC(=O)N2CCCc3ccccc32)nnc1-c1ccco1 | 2.4% | x | x | -17.1 | 0.1
CC(C)Oc1ccc(C(=O)CCN2CCCCC2)cc1 | 0.0708µM* | 22.7% | -11.0% | u | 13.7
CCOc1ccc(N2C(=O)CC(NCCc3c[nH]c4ccccc34)C2=O)cc1 (centres undefined) | 11.2µM* | 5.8% | x | x | x
COc1ccc(CCNC(=O)CN2C(=O)c3ccccc3S2(=O)=O)cc1 | u | 1.2% | -0.5% | -5.1 | -2.7[0.369 µM]
CC(Sc1nnc(-c2ccccc2)c(-c2ccccc2)n1)C(=O)N1CCc2ccccc21 (centres undefined) | 7.08µM* | x | x | u | 21.5
COC(=O)c1ccc(N2C(=O)CC(N3CCN(C(=O)c4ccco4)CC3)C2=O)cc1 (centres undefined) | 12.6µM* | -1.7%[38.3 µM] | -1.1% | 27.0 | -9.0
O=C(Nc1sc2c(c1C(=O)O)CCC2)c1cccs1 | u | -8.3%[38.3 µM] | 25.1µM* | 28.2 | u
Cc1ccc(-c2nnc(Nc3ccccc3)c3ccccc23)cc1S(=O)(=O)NCC1CCCO1 (centres undefined) | -4.5% | -6.0%[38.3 µM] | -18.2% | 59.7 | 3.4

Assay outcomes: PubChem, National Center for Advancing Translational Sciences (NCATS)
